From PubChem BioAssay come the findings set out here.

For the assay, the target named is Tumor necrosis factor receptor superfamily member 10B (Homo sapiens) (UniProt O14763). Put plainly: caspase-8 TRAIL sensitization, hit retest, confirmation, cell-based, NB7+caspase-8, with/without TRAIL, luminescence panel (AID 651596). Conditions: NB7 neuroblastoma + caspase-8, TRAIL sensitization, luminescence viability, with TRAIL, mean of runs, at 10 µM, stronger effect = higher value; in the data active = activity above about 50%; inactive = the rest.
Tumor necrosis factor receptor superfamily member 10B (Homo sapiens), sequence (O14763 whole entry, looked up): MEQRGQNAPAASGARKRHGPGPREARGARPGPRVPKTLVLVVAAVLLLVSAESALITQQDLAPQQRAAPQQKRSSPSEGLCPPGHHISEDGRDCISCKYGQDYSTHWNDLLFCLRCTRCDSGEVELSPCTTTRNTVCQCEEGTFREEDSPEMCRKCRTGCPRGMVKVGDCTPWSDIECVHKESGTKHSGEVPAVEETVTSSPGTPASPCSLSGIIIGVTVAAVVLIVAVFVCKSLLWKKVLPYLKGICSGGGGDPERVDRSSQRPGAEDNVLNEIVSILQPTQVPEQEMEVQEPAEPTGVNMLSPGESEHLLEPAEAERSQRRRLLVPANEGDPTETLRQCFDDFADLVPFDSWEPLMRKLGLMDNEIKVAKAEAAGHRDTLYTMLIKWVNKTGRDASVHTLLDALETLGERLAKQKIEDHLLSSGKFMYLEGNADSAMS
Regarding `CC(C)C[C@H](NC(=O)c1nc[nH]c1C(=O)N[C@@H](CC(C)C)C(=O)OC(C)(C)C)C(=O)OC(C)(C)C`, the activity amounted to 72.4%.

As to `CCC(C)c1ccc(-c2cc(C(=O)OCC(=O)Nc3cc(C)on3)c3ccccc3n2)cc1` (stereo not drawn), the activity was 85.1%.

On to `CC(=O)Nc1ccc(/C=N/Nc2nc3ccccc3[nH]2)cc1`, for which the activity worked out at 76.2%.

On to `O=C1Nc2cc(C(=O)NCCN3CCCCCC3)ccc2S/C1=C/c1ccccc1F`, for which the activity turned out to be 82.5%.

Turning to `Cc1ccc(NC(=O)c2ccc3nsnc3c2)c(Cl)c1`, the activity is 60.6%.

Take `Cc1ccsc1/C=N/NC(=O)c1ccc2c(c1)OCCO2`: the activity was found to be 75.9%.

On to `O=C(Nc1ccc2c(c1)OCO2)c1ccc(Cl)cc1Cl`, for which the activity stood at 72.1%.

`COc1cccc(/C=C2/Sc3ccc(C(=O)NCCN4CCCCCC4)cc3NC2=O)c1`: the activity stood at 36%.

`COC(=O)c1c(NC(=O)c2nc3ccccc3s2)sc2c1CC(C)(C)NC2(C)C`: the activity amounted to 87.8%.

`C/C(Cn1nnc([N+](=O)[O-])n1)=N\NC(=O)c1ccccc1O`: the activity is 43.8%.

For the molecule `CSc1ccc(/C=C/C(=O)c2c(O)cc(C)oc2=O)cc1`, the activity amounted to 78.7%.

With `O=C(COc1ccc2ccccc2c1)Nc1nccs1`, the activity is 58%.

Consider `Cc1ccc(NC(=O)COc2ccccc2[N+](=O)[O-])nc1`, for which the activity was determined as 60.5%.

`Cc1ccc(NC(=O)Cn2ncc(Cl)c(Cl)c2=O)cc1S(=O)(=O)N1CCCCC1`: the activity is 86.5%.

Regarding `O=C(Nc1ccc2c(c1)OCCO2)c1ccc(Cl)cc1Cl`, the activity was 72.8%.

Take `COc1ccc(C=Cc2ccc3ccccc3n2)c(OC)c1`: the activity is 79.1%.

Regarding `COc1ccc(-n2cc(C(=O)c3ccccc3O)cn2)cc1`, the activity worked out at 39.1%.

As for `CCCc1cc(=O)[nH]c(SCC(=O)c2c(N)n(CC(C)C)c(=O)n(C)c2=O)n1`, the activity amounted to 80.5%.
